Sampled rows, rich in hits. Any-hit rate of the full collection: about 10%.
KB-3-1 tox: qHTS assay for MDR1-selective chemotherapeutics: Primary screen using the parental adenocarcinoma cell KB-3-1 | AID 1347075, 2019 | KB-3-1 viability, CellTiter-Glo ATP luminescence, 72 h | Potency, µM (top dose mostly 46.1 µM), hits mostly cytotoxic | actives 1.4% (n = 400,000); also: nearly all actives have a fitted effect of over 60% in size
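Viability of parental KB-3-1 cells, measured by CellTiter-Glo luminescence, followed a 72 h incubation at 37 °C with pinned compounds in phenol-red-free DMEM containing 10% FBS.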
KB-V1 MDR tox: qHTS assay for MDR1-selective chemotherapeutics: Primary screen using the drug-selected MDR subline cells KB-V1; KB-V1 MDR cells viability, CellTiter-Glo, 72 h; Potency, µM (titrated, usually from 46.1 µM), most hits filed as cytotoxic; actives 3.4% (n = 400,000); also: nearly all actives have a fitted effect of over 60% in size
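KB-V1, DMEM (no phenol red) + 10% FBS; cpd pin-transferred, titration series; 72 h, 37 degrees C; CellTiter-Glo, luminescence. Data normalized, curve-fit.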
VP16 counter: VP16 counterscreen qHTS for inhibitors of ROR gamma transcriptional activity. Potency, µM (titrated, usually from 53.6 µM), most hits filed as inhibitors. AID 2546, 2010. actives 3.5% (n = 310,000). Drosophila S2 Gal4-VP16 UAS-luciferase, luminescence, 20 h;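 also: Gal4-VP16 expression switched on by copper sulfate through the metallothionein promoter; nearly all actives have a fitted effect of over 50% in size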
RORgamma inh: qHTS for inhibitors of ROR gamma transcriptional activity | actives 5.4% (n = 310,000) | Drosophila S2 Gal4-RORgamma UAS-luciferase reporter, 20 h | Potency, µM (titrated, usually from 53.6 µM), usual class: inhibitors; also: nearly all actives have a fitted effect of over 60% in size
Target sequence (P51450 whole entry, looked up, the tested form may be a part): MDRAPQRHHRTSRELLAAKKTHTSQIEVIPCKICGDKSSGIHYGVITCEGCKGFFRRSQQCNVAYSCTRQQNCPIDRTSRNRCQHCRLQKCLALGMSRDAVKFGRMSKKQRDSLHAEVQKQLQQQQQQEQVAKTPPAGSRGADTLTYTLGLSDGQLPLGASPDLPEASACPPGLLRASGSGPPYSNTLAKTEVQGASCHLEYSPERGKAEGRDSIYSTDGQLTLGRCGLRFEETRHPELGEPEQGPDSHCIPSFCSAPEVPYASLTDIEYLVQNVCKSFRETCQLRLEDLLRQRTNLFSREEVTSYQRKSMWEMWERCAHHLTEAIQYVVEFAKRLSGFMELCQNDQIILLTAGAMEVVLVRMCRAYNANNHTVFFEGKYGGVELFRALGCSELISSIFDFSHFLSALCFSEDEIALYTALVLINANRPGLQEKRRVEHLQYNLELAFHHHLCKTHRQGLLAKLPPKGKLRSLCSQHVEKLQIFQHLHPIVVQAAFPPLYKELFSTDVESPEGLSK
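Stably transfected Drosophila Schneider cells are the test system, with ROR gamma fused to Gal4 and luciferase under UAS control; luminescence is read after 20 hr of 700 uM copper sulfate induction at ambient temperature.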
SW480 rerep: A quantitative high throughput screen for small molecules that induce DNA re-replication in SW480 colon adenocarcinoma cells. actives 1.8% (n = 340,000). SW480 DNA re-replication, Hoechst DNA content imaging, 48 h. Potency, µM (titrated, usually from 46.1 µM), most hits filed as activators; also: nearly all actives have a fitted effect of over 55% in size
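250 cells/well; 23 nL cpd via pin tool; 48 hr, 37 C, 5% CO2; Hoechst 40 min; imager read of total nuclear intensity, ex 405/em 500-530 nm.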
MCF10A rerep: A quantitative high throughput screen for small molecules that induce DNA re-replication in MCF 10a normal breast cells. Potency, µM (highest dose often 46.1 µM), actives largely listed as activators. AID 624296, 2012. MCF 10A DNA re-replication, Hoechst nuclear intensity, 48 h. actives 2.9% (n = 350,000); also: nearly all actives have a fitted effect of over 50% in size
Hits are given with their value; . = inactive; ? = inconclusive; / = not tested or not shown; [ ] = remark or other dose. Calls follow the shape of the dose curve; as a rule, active = well fitted curve in the direction sought with a large enough effect; inconclusive = small, poorly fitted or top-dose-only effect, or another doubt; inactive = no such curve, though single readings can be large; an effect the other way counts as inactive or inconclusive.

SMILES	KB-3-1 tox	KB-V1 MDR tox	VP16 counter	RORgamma inh	SW480 rerep	MCF10A rerep
Cc1ccc(-c2cc(C(=O)Nc3ccccc3C)c3ccccc3n2)o1	.	.	13µM	?	.	?
O=C(c1cccs1)N1CCC(c2nc(-c3ccc(S(=O)(=O)N4CCOCC4)cc3)no2)CC1	16µM	5.8µM	.	.[10 µM]	.	.
CCOC(=O)c1c(C)c(-c2ccccc2)n(CC(=O)Nc2cccc(C)c2C)c1C	.	.	/	/	/	/
O=C(COc1ccccc1)NNc1nc2c(F)cc(F)cc2s1	.	.	.	13µM	.	.
CCOc1ccc(S(=O)(=O)c2c(C(=O)c3ccc(C)cc3)cnc3cc4c(cc23)OCCO4)cc1	.	.	.	.	.	.
CS(=O)(=O)c1cccc(-c2nnc(NC(=O)C3=COCCO3)o2)c1	.	.	/	/	.	.
CC1(C)S[C@@H]2[C@H](NC(=O)COc3ccccc3)C(=O)N2[C@H]1C(=O)O	/	/	?	.	.	.
CCCCCCCCCCCCCCCCCCNc1ccn(C2OC(COP(=O)(O)OCC3OC(n4cc(F)c(=O)[nH]c4=O)CC3O)C(O)C2O)c(=O)n1 (stereo not given)	?	.	/	/	21µM	10µM
COc1ccc(Cn2nnnc2CN2CCc3ccccc32)cc1	.	.	.	.	23µM	.
Cc1nc(Nc2ccc(Cl)cc2)cc(-c2ccccc2)n1	.	.	/	/	/	/
CCCOc1ccc(C(=O)Nc2ccc(Cl)c(-c3nc4ncccc4o3)c2)cc1	.	.	/	/	/	/
COc1ccc(-n2nnnc2-c2cnc3cc4c(cc3c2C)OCO4)cc1	.	9.2µM	.	?	.	.
CC(C)(C)OC(=O)[C@H](Cc1ccccc1)NC(=O)c1nc[nH]c1C(=O)N[C@@H](Cc1ccccc1)C(=O)OC(C)(C)C	16µM	?	?	7.9µM	.	.
COCCN(Cc1cc2cc3c(cc2nc1Cl)OCO3)C(=O)c1ccc(C)cc1	?	?	?	1.6µM	?	.
CCCS(=O)(=O)Nc1cc2c(cc1NCc1ccccc1)n(C)c(=O)n2C	.	?	/	/	/	/
COc1ccccc1Cn1cnc2cccnc21	.	.	.	.	.	.
CN(Cc1ccco1)c1ncncc1-c1cccnc1	/	/	.	.	/	/
Cc1ccc(C(=O)NCCn2cc(SCC(=O)Nc3cc(C)on3)c3ccccc32)cc1	.	.	.	?	.	.
O=C(NC1CCCC1)C1C(c2ccc(C(F)(F)F)cc2)=Nc2ccccc2N1C(=O)c1cc2ccccc2[nH]1 (stereo not given)	?	13µM	/	/	/	/
O=C(O)c1cccc(NC(=S)N/N=C/c2ccccc2OCc2ccc(Br)cc2)c1	.	.	.	12.6µM	.	.
CC1CC(C)CN(C(=O)c2ccc3c(=O)n(Cc4ccc5c(c4)OCO5)c(=S)[nH]c3c2)C1 (stereo not given)	.	15µM	10µM	3.5µM	.	.
COc1ccc(C)c(-n2c(=O)n(Cc3ccccc3)c(=O)c3[nH]cnc32)c1	.	.	.	.	.	.
COc1ccc(-n2c(=S)[nH]c3cc(C(=O)NCc4ccccc4)ccc3c2=O)c(OC)c1	.	.	?	20µM	.	.
Cc1[nH]n2c(=O)c3c(nc2c1-c1cccc2ccccc12)CCC3	.	.	?	12.6µM	.	?
CCc1ccc(C(=O)CN2C(=O)NC(C)(c3ccc(C)cc3)C2=O)cc1 (stereo not given)	.	.	.	.	.	.
SMILES	KB-3-1 tox	KB-V1 MDR tox	VP16 counter	RORgamma inh	SW480 rerep	MCF10A rerep
CCCCCCCCCCCCC[N+](C)(C)Cc1ccccc1	/	/	8.91µM	?	/	/
Cc1ccccc1CN1CCc2c(OCC(=O)N3CCCc4ccccc43)cccc2C1=O	21µM	?	?	?	.	?
Cc1sc2nc(CN3CCC(C)CC3)nc(Cl)c2c1C	/	/	.	17.8µM	.	.
O=C(CN1C(=O)c2ccccc2S1(=O)=O)N1CCN(c2cccc(Cl)c2)CC1	.	.	/	/	.	.
O=C(c1ccc2c(=O)n(Cc3ccccc3Cl)c(=S)[nH]c2c1)N1CCCC1	.	.	?	11µM	.	.
COc1ccc(OC)c2[nH]c(=O)c(CCNC(=O)COc3ccccc3)cc12	.	9.2µM	.	.	.	.
CC(C)Cn1c(N)c(C(=O)COC(=O)c2ccc(Br)cc2)c(=O)n(C)c1=O	14.6µM	.	/	/	.	.
CCOc1ccccc1NC(=O)c1cnn2c(C(F)F)cc(-c3ccccc3)nc12	18.4µM	.	/	/	/	/
O=c1c2ccc(Cl)cc2[nH]c(=S)n1Cc1cccnc1	.	18µM	?	5µM	.	.
CC1(C(=O)NS(=O)(=O)c2ccccc2Cl)CCN1C(=O)c1ccccc1CCc1ccccc1 (stereo not given)	.	.	/	/	/	/
COc1ccc(C(=O)N2CCN(C(=O)c3ccc(-c4ccccc4)cc3)CC2)cc1OC	.	.	.	.	.	.
Cc1ccc(C(C)(C)C)c(SCC(=O)Nc2nnc(C)s2)c1	.	.	.	7.08µM	.	.
O=C(O)C1=C(CSc2nnnn2CS(=O)(=O)O)CS[C@@H]2[C@H](NC(=O)[C@H](O)c3ccccc3)C(=O)N12	/	/	.	.	.	.
COc1ccc(-c2cc(C(=O)NC3CCCC3)no2)cc1OC	.	.	.	.	.	.
CCCN(CCC)C(=O)Cc1ccc(F)cc1	.	.	.	.	.	.
COc1ccccc1OC(C)C(=O)Nc1nc(-c2ccc(S(=O)(=O)N3CCOCC3)cc2)cs1 (stereo not given)	.	4.6µM	.	.	.	?
Cc1ccc(-c2cc(C(F)F)n3ncc(C(=O)N4CCCc5ccccc54)c3n2)cc1	.	.	.	.	.	.
COc1ccc(N2CCN(CC(=O)N3CCC(C)CC3)CC2)cc1	.	18.4µM	.	.	.	.
CC1CCN(C(c2ccccc2)c2nnnn2C(C)(C)C)CC1 (stereo not given)	.	?	3.16µM	?	.	.
COc1ccc(NC(=O)C2CC(=O)N(c3ccccc3F)C2)cc1S(=O)(=O)N1CCCCC1 (stereo not given)	.	.	/	/	/	/
O=C1CCCc2c1cc(C(=O)NCc1ccco1)c(=O)n2-c1ccc(Cl)cc1	?	16µM	/	.[0.365 µM]	.	.
NS(=O)(=O)c1ccc(N2C(=O)CCCC2=O)cc1	.	.	/	/	/	/
COc1ccc(OC)c(NC(=S)Nc2ccccc2)c1	.	.	20µM	?	.	.
Cc1ccc(S(=O)(=O)N(C)C[C@@H]2OCc3cnnn3CCCC(=O)N([C@@H](C)CO)C[C@H]2C)cc1	.	.	/	/	/	/
COc1cccc(-c2cc(C(=O)N3CCN(S(=O)(=O)c4ccccc4)CC3)[nH]n2)c1	.	?	.	.	.	.

High-throughput results deposited in PubChem BioAssay by National Center for Advancing Translational Sciences (NCATS).
